Compound activity deposited in PubChem by National Center for Advancing Translational Sciences (NCATS).
This excerpt belongs to a sample that is enriched for hits.
BLM inh = qHTS Assay for Inhibitors of Bloom's syndrome helicase (BLM) | RecQ-like DNA helicase BLM (Homo sapiens), P54132 | recombinant BLM DNA unwinding, fluorescence dequenching | Potency, µM (doses to about 56.1 µM), without a hit: top-dose activity change, negative = inhibition, usual class: inhibitors | 350,000 compounds, 0.2% hits | AID 2528, 2010;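 also: plate controls were vehicle for no effect and no enzyme for full effect; nearly all actives have a fitted effect of over 35% in size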
L3MBTL1 block = qHTS Assay for the Inhibitors of L3MBTL1 | AlphaScreen L3MBTL1–H3K9me1 peptide binding | Potency, µM (highest dose often 57.1 µM), without a hit: at the top dose activity, negative = inhibition, most hits filed as inhibitors | 230,000 compounds, 0.66% hits | AID 485360, 2010; also: nearly all actives have a fitted effect of over 60% in size
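Read-out is AlphaScreen signal from streptavidin donor and nickel chelate acceptor beads (10 ug/mL final each) bridging L3MBTL1 (50 nM) and biotinylated K9-monomethylated H3(1-15) peptide (75 nM), after 30 min compound exposure at room temperature.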
KDM4E inh = qHTS Assay for Inhibitors of Human Jumonji Domain Containing 2E (JMJD2E). Lysine-specific demethylase 4E (Homo sapiens), B2RXH2. JMJD2E catalytic domain, FDH-coupled NADH fluorescence (FDH is formaldehyde dehydrogenase). Potency, µM (series often up to 57.1 µM), without a hit: at the highest dose activity change, negative = inhibition, hits mostly inhibitors. 230,000 compounds, 1.6% hits. AID 2147, 2009; active = well fitted inhibition curve with a large enough effect, not every such curve was filed as active; inconclusive = small, poorly fitted or top-dose-only effect, or another doubt; inactive = no such curve, though single readings can be large or run the other way;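 also: 0% = wells with enzyme and -100% = buffer wells without enzyme; nearly all actives have a fitted effect of over 50% in size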
Target sequence (B2RXH2 1-337 limits assumed): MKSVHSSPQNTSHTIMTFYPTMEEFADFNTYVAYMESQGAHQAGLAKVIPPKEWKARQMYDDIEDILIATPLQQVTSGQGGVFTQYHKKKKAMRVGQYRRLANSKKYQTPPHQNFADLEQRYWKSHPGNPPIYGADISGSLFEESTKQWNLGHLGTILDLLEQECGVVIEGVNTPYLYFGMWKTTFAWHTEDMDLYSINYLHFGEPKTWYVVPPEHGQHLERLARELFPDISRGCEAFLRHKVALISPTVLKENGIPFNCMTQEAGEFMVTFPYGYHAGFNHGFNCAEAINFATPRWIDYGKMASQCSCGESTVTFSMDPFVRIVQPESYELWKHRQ
APEX1 inh = qHTS Assay for Inhibitors of the Human Apurinic/apyrimidinic Endonuclease 1 (APE1); DNA repair nuclease/redox regulator APEX1 (Homo sapiens), P27695; recombinant APE1, TAMRA/BHQ-2 abasic DNA cleavage fluorescence; Potency, µM (series often up to 65.8 µM), for the others: top-dose activity change, negative = inhibition, most hits filed as inhibitors; 350,000 compounds, 0.35% hits; AID 2517, 2012;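 also: plate controls were vehicle for no effect and reference inhibitor for full effect; nearly all actives have a fitted effect of over 55% in size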
Target sequence (P27695 whole entry, looked up): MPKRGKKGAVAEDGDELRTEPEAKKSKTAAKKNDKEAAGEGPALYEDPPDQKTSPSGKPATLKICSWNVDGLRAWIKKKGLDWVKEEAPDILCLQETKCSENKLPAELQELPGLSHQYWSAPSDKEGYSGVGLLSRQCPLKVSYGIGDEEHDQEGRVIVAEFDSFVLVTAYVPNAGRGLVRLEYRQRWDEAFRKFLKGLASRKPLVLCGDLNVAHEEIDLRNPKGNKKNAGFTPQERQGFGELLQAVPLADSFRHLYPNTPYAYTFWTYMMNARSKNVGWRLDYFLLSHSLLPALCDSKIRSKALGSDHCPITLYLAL
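Compound pre-exposure to 0.75 nM APE1, 15 min at ambient temperature. Reaction initiated with 50 nM TAMRA/BHQ-2 THF substrate, read immediately in kinetic mode, 525 nm excitation, 598 nm emission.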
RECQ1 inh-1 = qHTS Assay for Inhibitors of RecQ-Like Dna Helicase 1 (RECQ1); RECQ1 DNA unwinding, red fluorescence kinetic read; AID 2549, 2010; 240,000 compounds, 0.54% hits; Potency, µM (top dose mostly 57.3 µM), for the others: top-dose activity, negative = inhibition, hits mostly inhibitors; ATP-dependent DNA helicase Q1 (Homo sapiens), P46063;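 also: plate controls were vehicle for no effect and no enzyme for full effect; nearly all actives have a fitted effect of over 30% in size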
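50 nM RECQ1T1 preincubated 15 min with compound in Tris pH 8.0 buffer with MgCl2, DTT, Tween-20 and 2.5 ug/ml poly(dI-dC); started with 200 nM TAMRA/BHQ-2 forked duplex and 2 mM ATP. Unwinding read as fluorescence (525/598 nm), two reads 2 h apart.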
GoLoco inh red = qHTS Assay for Inhibitors of RGS12 GoLoco Motif Activity (Red Fluorophore); 230,000 compounds, 0.44% hits; Guanine nucleotide-binding protein G(i) subunit alpha-1 (Homo sapiens), P63096; Potency, µM (titrated, usually from 61.6 µM), without a hit: at the top dose activity, negative = inhibition, most hits filed as inhibitors; AID 880, 2007; Gai1:RGS12 GoLoco peptide FP, rhodamine, 10 min; active = well fitted inhibition curve with a large enough effect, not every such curve was filed as active; inactive = no such curve, though single readings can be large or run the other way; also: nearly all actives have a fitted effect of over 30% in size
RECQ1 inh conf = Confirmation qHTS Assay for Inhibitors of RecQ-Like Dna Helicase 1 (RECQ1); 610 compounds, 28% hits; Potency, µM (doses to about 229 µM), without a hit: top-dose activity change, negative = inhibition, actives largely listed as inhibitors; shares compounds with RECQ1 inh-1; AID 2708, 2010; RECQ1 helicase DNA unwinding, fluorescence; also: nearly all actives have a fitted effect of over 45% in size
RECQ1 ADP FP = Counterscreen for RECQ1 Inhibitors: ADP Fluorescence Polarization Displacement Assay | shares compounds with RECQ1 inh-1 | ADP fluorescence polarization displacement counterscreen | Potency, µM (highest dose often 228 µM), without a hit: top-dose activity change, negative = inhibition, actives largely listed as inhibitors | 530 compounds, 27% hits | AID 2711, 2010; also: nearly all actives have a fitted effect of over 45% in size
RECQ1 inh-2 = Confirmation qHTS Assay for Inhibitors of RecQ-Like Dna Helicase 1 (RECQ1) - Round 2 Cherry Picks | shares compounds with RECQ1 inh-1 | recombinant RECQ1 DNA unwinding, red fluorescence | Potency, µM (highest dose often 119 µM), without a hit: at the top dose activity, negative = inhibition, most hits filed as inhibitors | 1,100 compounds, 15% hits | AID 504841, 2011; also: nearly all actives have a fitted effect of over 50% in size
Numbers without * were called inactive; i = inactive; ? = inconclusive; . = no result given; [ ] = remark or other dose. Unless noted, calls follow the shape of the dose curve; as a rule, active = well fitted curve in the direction sought with a large enough effect; inconclusive = small, poorly fitted or top-dose-only effect, or another doubt; inactive = no such curve, though single readings can be large; an effect the other way counts as inactive or inconclusive. Unless noted, % is scaled to controls: 0 for no effect and ±100 for the full control effect; potency is read from the fitted curve at half-maximal effect.

SMILES	BLM inh	L3MBTL1 block	KDM4E inh	APEX1 inh	RECQ1 inh-1	GoLoco inh red	RECQ1 inh-2	others
Cc1nc2ccc(C(=O)Nc3cccc([N+](=O)[O-])c3)cc2s1	-2%	-1%	0%	-9%	?	11%	-6%
O=C(CN1CCN(S(=O)(=O)c2ccc(F)cc2)CC1)c1ccc(O)c(O)c1	2%	.	4.5µM*	4µM*	40µM*	-29%	-11%
C=C(N(C)C)[C@]1(C)C[C@H]1[C@H](NC(=O)CNC(=O)OCc1ccccc1)c1ccccc1	-1%	.	6%	-3%	i	2%	.
CC(Sc1nnc(COc2ccccc2)n1Cc1ccccc1)C(=O)O (stereo not drawn)	-3%	17%	-1%	19%	-7%	16%	.
CC/C=C\C/C=C\C/C=C\C/C=C\C/C=C\C/C=C\CCC(=O)O[C@H](COCCCCCCCCCCCCCCCC)COP(=O)([O-])OCC[N+](C)(C)C	-6%	.	-5%	0%	-6%	0%	.
Oc1ccccc1Oc1ncc(Br)c(N2CCOCC2)n1	-5%	1%	-5%	-3%	i	-11%	.
O=C(N/N=C/c1ccc(O)cc1O)c1ccncc1	-3%	.	.	4%	.	.	.
O=P1(O)Oc2c(c(-c3ccccc3)cc3ccccc23)-c2c(-c3ccccc3)cc3ccccc3c2O1	-5%	.	-4%	0%	?	-8%	?
CCOc1ccccc1O[C@@H](c1ccccc1)[C@@H]1CNCCO1	3%	.	?	.	-4%	10%	.
Cc1cc(OCc2nnc(SC(C)C(=O)O)n2Cc2ccccc2)ccc1Cl (stereo not drawn)	-4%	3%	1%	2%	i	6%	.	RECQ1 inh conf=13%;RECQ1 ADP FP=-12%
COc1ccc(C2CC(c3c(O)n(C4CCCCC4)c(=O)[nH]c3=O)=Nc3ccccc3S2)cc1 (stereo not drawn)	-8%	.	.	.	.	.	.
O=c1cc(-c2ccc(O)c(O)c2)oc2cc(O)c([C@@H]3O[C@H](CO)[C@@H](O)[C@H](O)[C@H]3O)c(O)c12	7%	?	.	-10%	i	.	.
C#CCN1C(=O)S/C(=C\c2ccc(-c3ccc(Cl)c(C(=O)O)c3)o2)C1=O	-7%	?	.	4%	.	.	.
Cn1cc(-c2ccccc2C(N)=O)c(=O)c2cc(Cl)ccc21	5%	17%	?	-2%	i	-7%	.
N[C@@H](Cn1c2c(c(=O)[nH]c1=O)CCC2)C(=O)O	2%	.	.	-3%	0%	16%	.
O=C1C=C(N(CCO)Cc2ccccc2)c2ccccc2C1=O	?	?	7%	-1%	?	10%	?
Cc1ccc(CSC2=Nc3sccc3C3=NC(=O)CN23)cc1	-15%	-9%	-3%	12%	32µM*	49%	-4%
C=CCNC(=O)c1cc2c(=O)c3ccccc3oc2nc1C	-1%	-4%	?	-12%	28µM*	156%	-10%
Cc1ccc(C(=O)Nc2ccccc2C(=O)NC(Cc2c[nH]c3ccccc23)C(=O)O)cc1 (stereo not drawn)	-1%	5%	2%	-3%	i	18%	.	RECQ1 inh conf=14%;RECQ1 ADP FP=-12%
O=C(CC1N=C2c3ccccc3N=C(SCc3ccc(F)cc3)N2C1=O)NCc1ccco1 (stereo not drawn)	-7%	-3%	?	3%	-6%	25%	.
C=CCn1c(=NC(=O)c2ccc(S(=O)(=O)N3CCc4ccccc4C3)cc2)sc2cc(S(N)(=O)=O)ccc21	-9%	7%	?	0%	-3%	12%	.	RECQ1 inh conf=16%;RECQ1 ADP FP=-1%
CCOC(=O)c1ccc(NS(=O)(=O)c2cc(-c3onc(C)c3C)ccc2C)cc1	-4%	.	.	.	.	.	.
COc1ccc(/C=N/NC(=O)c2nc(-c3ccccc3)n(-c3ccccc3)n2)cc1	6%	-5%	?	-6%	-8%	7%	.
c1ccc(C2CN3CCSC3=N2)cc1 (stereo not drawn)	-2%	4%	6%	-3%	-6%	6%	.
Cc1ccc(NC(=O)Nc2nnc(SCC(=O)N3CCC(C)CC3)s2)cc1	0%	.	.	.	.	.	.
SMILES	BLM inh	L3MBTL1 block	KDM4E inh	APEX1 inh	RECQ1 inh-1	GoLoco inh red	RECQ1 inh-2	others
COC(=O)CCCC1=CC2=CC(=O)C(C)(OC(=O)c3cccs3)C(=O)C2=CO1 (stereo not drawn)	-10%	.	7%	?	?	29%	?
Cc1cc2c(nc1C)CCCCN2C[C@H](C)O/N=C\[C@@H](C)[C@H](OCc1ccccc1)C(C)C	-1%[12.4 µM]	.	.	?	i[11.5 µM]	.	.
CCOC(=O)c1c(N2C(=O)Nc3cc(Cl)c(Cl)cc3N2O)sc2c1CCCCC2	-8%	-13%	6%	-10%	?	1%	20µM*
COc1cccc(-c2nnc3n2N=C(c2ccc(OC)cc2OC)CS3)c1	9%	.	.	-7%	-13%	.	.
Cc1ccc(-n2ncc3c(NCCCc4ccccc4)ncnc32)cc1	-4%	.	.	.	.	.	.
CCc1cccc(C)c1Nc1c(-c2ccc(N3CCOCC3)cc2)nc2ncccn12	-8%	.	.	.	.	.	.
CCn1c(SCC(=O)Nc2nc(-c3ccccc3)cs2)nnc1-c1ccccc1	-2%	0%	6%	-7%	-3%	4%	.	RECQ1 inh conf=?;RECQ1 ADP FP=17%
CC(C)NS(=O)(=O)c1ccc(NC(=S)NC(=O)c2ccc(-c3ccccc3)cc2)cc1	-9%	-2%	4%	-5%	?	7%	-7%
